# Experimental data reported in PubChem BioAssay AID1053128 (The Scripps Research Institute Molecular Screening Center, 2014).
# Values without a mark were called inactive. The rule behind the calls is not given here.
# Test: DD(E) peptide probe displacement potency, late-stage follow-up, counter-screen for fibrin DD(E)-Tn6 binding project, biochemical, fluorescence polarization, dose response (AID 1053128)
# Conditions: Fluorescence polarization counterscreen, Tn6 peptide/DD(E) assay
row,Compound,IC50 [µM]
1,Cc1cc2c(cc1S(=O)(=O)N1CCN(c3cccc(C)c3C)CC1)OCCN2C,> 83.3
2,N#CC1=C(N)Oc2ccc3ccc(O)cc3c2C1c1ccsc1 (stereo not given),> 83.3
3,Cc1cc2cc(CNC(=O)c3ccc(S(=O)(=O)N4CCOCC4)cc3)ccc2n1C,> 83.3
4,CCn1c(CSc2n[nH]c(N)n2)nc2cc(C(=O)O)ccc21,> 83.3
5,COc1ccc2ccccc2c1C(O)c1nccn1C (stereo not given),> 83.3
6,Cc1cc(C)c(S(=O)(=O)NCCn2c(C)cc3ccccc32)c(C)c1,> 83.3
7,Cc1cc2cc(CNS(=O)(=O)c3ccc4ccccc4c3)ccc2n1C,> 83.3
8,NS(=O)(=O)c1ccc(NS(=O)(=O)c2ccc(NC(=O)c3ccc(-c4ccccc4)cc3)cc2)cc1,> 83.3
9,CN1C(=O)NC(c2ccccc2[N+](=O)[O-])C2=C1CCCC2=O (stereo not given),> 83.3
10,O=C(O)CCCNc1cc(N2CCN(C(=O)c3ccco3)CC2)c2noc3c2c1C(=O)c1ccccc1-3,> 83.3
